Reference: PubChem BioAssay (NCATS)
Inconclusive results are not listed. Calls of active or inactive are those of the source. Calls come from the whole dose curve; as a rule, active = well fitted cell-killing curve with a large enough effect; inconclusive = small, poorly fitted or top-dose-only effect; inactive = flat fitted curve, though single readings scatter.

experiment: Cell Viability - LYMP2-007 (AID 979); conditions: LYMP2-007 lymphoblastoid cell viability; series mostly up to 92.2 µM;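 note: cells exposed to compound for 24 h before reading; nearly all actives have a fitted effect of over 60% in size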
Description: NIH Chemical Genomics Center [NCGC]
NIH Molecular Libraries Screening Centers Network [MLSCN]
National Institutes of Environmental Health Sciences [NIEHS]
National Toxicology Program [NTP]
We have developed a 1536-well cell-based assay for quantitative high throughput screening (qHTS) against a number of cell lines to determine in vitro cytotoxicity of small molecules. This particular assay uses a human lymphoblastoid cell line (LYMP2-007) purchased from Coriell Institute for Medical Research.
NCGC Assay Protocol Summary:
The CellTiter-Glo luminescent cell viability assay (Promega) is a homogeneous method to measure the number of viable cells in culture. The end point readout of this assay is based on quantitation of intracellular ATP, an indicator of metabolic activity, using the luciferase reaction. Luciferase catalyzes the oxidation of beetle Luciferin to oxyluciferin and light in the presence of ATP. The luminescent signal is proportional to amount of ATP present.
Using the CellTiter-Glo luminescent cell viability assay, the amount of cellular ATP was measured in the lymphoblastoid cell line with complete culture medium following compound treatment for 24 hours. The assay was performed in opaque white Kalypsys 1536-well plates. In the screen, tetraoctylammonium bromide was used as positive control. Library compounds were measured for their ability to cause acute toxicity in the cell line, as reflected by a decrease in intracellular ATP levels, in a concentration-dependent manner. […] AC50 values were determined from concentration-response data modeled with the standard Hill equation.
qHTS protocol for CellTiter Glo lymphoblastoid cellular assay
[Step] [Parameter] [Value] [Description]
1. Reagent; 5 uL; 2500 lymphoblastoid cells/well
2. Time; 5 hr; 37 C incubation
4. Controls; 23 nL; Tetraoctylammonium bromide 6.4pM to 92 uM
5. Time; 24 hr; 37 C incubation
6. Reagent; 5 uL; CellTiter Glo reagent
7. Time; 30 min; Room Temperature
8. Detection; Luminescence; Viewlux plate reader
Keywords: cell viability, cytotoxicity, lymphoblastoid cell line, luminescence, NTPHTS, NTPHTS_NCGC, NIEHS, DSSTox, MLSMR, MLSCN, NIH Roadmap, qHTS, NCGC

| SMILES | outcome |
| --- | --- |
| c1ccc(Nc2ccc3ccccc3c2)cc1 | inactive |
| CCOc1cc(C=O)ccc1O | inactive |
| O=Cc1ccccc1 | inactive |
| Cc1ccccc1O | inactive |
| Oc1ccccc1Cl | inactive |
| CCOC(=O)c1ccccc1N | inactive |
| Oc1c(Cl)c(Cl)c(Cl)c(Cl)c1Cl | inactive |
| COC(=O)c1ccccc1C(=O)OC | inactive |
| CC(=O)/C=C/c1ccccc1 | inactive |
| c1ccc2c(c1)-c1cccc3cccc-2c13 | inactive |
| CC(C)COC(=O)c1ccccc1C(=O)OCC(C)C | inactive |
